Compound activity as filed in PubChem BioAssay.
Mito fusion act – qHTS Assay for Small Molecule Inhibitors of Mitochondrial Division or Activators of Mitochondrial Fusion | S. cerevisiae fusion-defective mutant growth rescue, CellTiterGlo 48 h | Potency, µM (series often up to 46.1 µM), most hits filed as activators | 320,000 compounds, 0.23% hits; also: nearly all actives have a fitted effect of over 45% in size
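Compounds are tested for their ability to restore growth of mitochondrial fusion-defective yeast strains at non-permissive 37C in YPEG medium over 48 hours. Viability is quantified by luciferase luminescence.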
LDHA block – qHTS assay for inhibitors of human lactate dehydrogenase. L-lactate dehydrogenase A chain (Homo sapiens), P00338. purified LDHA, NADH/diaphorase-resazurin fluorescence; active compounds read low. activity change, % (values are at about 110 or 230 µM). 480,000 compounds, 0.15% hits. AID 1347041, 2019; in the data active = activity change below about -30%; inconclusive = mostly about -25% to -30%
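Human LDH5 (2 nM) was incubated with 0.06 mM NADH and 0.2 mM pyruvate for 5 min at room temperature in Tris pH 7.4. Remaining NADH was coupled through diaphorase/resazurin, and resorufin fluorescence was read at 0 and 20 min.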
RGS4 inhibitor – Inhibitors of Regulator of G Protein Signaling (RGS) 4: qHTS. Regulator of G-protein signaling 4 (Homo sapiens), P49798. Transcreener GDP fluorescence polarization, RGS4-accelerated GTP hydrolysis. Potency, µM (highest dose often 114 µM), actives largely listed as inhibitors. 390,000 compounds, 0.039% hits; also: nearly all actives have a fitted effect of over 75% in size
Target sequence (P49798 whole entry, looked up): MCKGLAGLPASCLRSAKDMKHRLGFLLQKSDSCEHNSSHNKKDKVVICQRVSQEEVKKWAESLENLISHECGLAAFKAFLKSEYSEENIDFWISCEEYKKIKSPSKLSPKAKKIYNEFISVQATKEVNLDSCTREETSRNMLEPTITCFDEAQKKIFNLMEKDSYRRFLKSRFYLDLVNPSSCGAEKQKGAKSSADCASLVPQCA
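MLSMR compounds (23 nl, pin-transferred) preincubated 10 min at room temperature with a 500nM (2x) first reagent, then RGS4 at 900nM (2x) plus Transcreener GDP mix added; fluorescence polarization (620/688 nm) read before and after 90 min at 30 °C.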
ClpP mod – qHTS Assay for Activators of ClpP; ATP-dependent Clp protease proteolytic subunit (Bacillus subtilis (strain 168)), P80244; 340,000 compounds, 1.9% hits; Potency, µM (titrated, usually from 57.5 µM); purified B. subtilis ClpP, FRET peptide cleavage, 20 min; active = well fitted falling curve with a large enough effect; inconclusive = small, poorly fitted or top-dose-only effect; inactive = no such curve, though single readings can be large or run the other way; also: the source files actives as falling curves though it sought activators and does not explain the sign; nearly all actives have a fitted effect of over 65% in size
Target sequence (P80244 whole entry, looked up): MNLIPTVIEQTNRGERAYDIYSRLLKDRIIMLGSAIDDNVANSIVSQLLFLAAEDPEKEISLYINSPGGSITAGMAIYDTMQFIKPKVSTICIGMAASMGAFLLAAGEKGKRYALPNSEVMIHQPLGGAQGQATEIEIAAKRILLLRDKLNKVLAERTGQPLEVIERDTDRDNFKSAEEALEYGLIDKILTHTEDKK
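FRET quenching reversal measured ClpP activation: 10 microg/mL B. subtilis ClpP at pH 8 with the FRET-FV decapeptide, read at 430 nm after 320 nm excitation. The 20-min minus 0-min signal was scaled between DMSO/no-enzyme wells and ADEP (5.8 microM final).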
mIDH1 inhibitor – qHTS for Inhibitors of mutant isocitrate dehydrogenase 1 (IDH1): qHTS; Isocitrate dehydrogenase [NADP] cytoplasmic (Homo sapiens), O75874; 390,000 compounds, 0.093% hits; Potency, µM (highest dose often 76.6 µM), actives largely listed as inhibitors; IDH1-R132H enzyme, NADPH consumption, diaphorase/resazurin fluorescence; also: nearly all actives have a fitted effect of over 65% in size
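IDH1-R132H (0.5 ug/mL dispensed) in pH 7.5 Tris buffer was preincubated 30 min with compound, then given a substrate mix of 0.016 mM NADPH and 2 mM alpha-KG for 80 min at room temperature; remaining NADPH was read by diaphorase/resazurin fluorescence.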
S-ASM inh – Inhibitors of Secretory Acid Sphingomyelinase (S-ASM): qHTS; placental ASM, HMU-PC fluorogenic substrate, 60 min; AID 504937, 2011; 340,000 compounds, 0.006% hits; Potency, µM (doses to about 57.5 µM), actives largely listed as inhibitors; Sphingomyelin phosphodiesterase (Homo sapiens), P17405
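Steps: dispense placental human ASM, pin compound, wait 10 min at room temperature, add HMU-PC0 substrate at 9 uM final, incubate 60 min at 37 °C, add stop solution raising pH to 10, read fluorescence.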
ClpP inh valid – qHTS Assay for Activators of ClpP: Hit Validation of Inhibitors; Potency, µM (series often up to 57.5 µM), most hits filed as inhibitors; purified B. subtilis ClpP, FRET-FV substrate cleavage, 20 min; shares compounds with ClpP mod; 470 compounds, 40% hits; also: nearly all actives have a fitted effect of over 70% in size
Hits are given with their value; n = inactive; u = inconclusive; x = no result shown. This is one part of a sample in which hits are shown more often than they occur. Unless noted, calls follow the shape of the dose curve; as a rule, active = well fitted curve in the direction sought with a large enough effect; inconclusive = small, poorly fitted or top-dose-only effect, or another doubt; inactive = no such curve, though single readings can be large; an effect the other way counts as inactive or inconclusive.

SMILES	Mito fusion act	LDHA block	RGS4 inhibitor	ClpP mod	mIDH1 inhibitor	S-ASM inh	ClpP inh valid
COc1ccc(-c2coc3cc(OC(C)=O)c(OC)cc3c2=O)cc1	x	n	n	n	u	n	n
CCOC(=O)N1CCN(C(=O)c2ccc(S(=O)(=O)Nc3ccc(C)cc3)cc2)CC1	x	n	n	n	n	n	n
Cc1ccc(S(=O)(=O)c2nnn3c2nc(NCc2ccccc2Cl)c2sccc23)cc1	x	n	n	n	n	x	x
Nc1nc2nc(-c3ccc(OCc4ccccc4)cc3)cc(C(F)(F)F)n2n1	n	n	n	7.1µM	n	n	17µM
Cc1ccc(C2Nc3ccccc3-c3nc4ccccc4n32)o1 (stereo not drawn)	n	n	n	0.708µM	n	n	10.9µM
COc1cccc(OC)c1OCCN(C)C	n	u	n	n	n	n	x
COc1ccccc1NC(=O)c1oc2ccccc2c1NC(=O)c1ccco1	n	n	n	n	n	n	22µM
Cc1ccc(C)c(OCCCC(=O)NC2CCCCC2)c1	n	n	n	3.16µM	n	n	n
COc1ccc(C#Cc2c(-c3ccsc3)oc3ccc(-c4cc(OC)c(OC)c(OC)c4)cc23)cc1	x	n	n	n	n	n	u
Cc1ccc(Nc2c(-c3ccc(Br)o3)nc3ccccn23)cc1	x	n	n	8.9µM	n	x	u
Cc1ccc(C)n1-c1nnc(N2CCCC(C(=O)Nc3ccccc3F)C2)s1 (stereo not drawn)	x	n	x	x	x	x	x
COc1ccc(/C=C2\SC(=Nc3ccccc3OC)NC2=O)cc1	n	n	n	n	n	n	x
O=C(CCc1ncc(-c2ccc(F)cc2)o1)Nc1ccncc1	x	n	x	x	x	x	x
CCc1ccc(NC(=O)c2sc3nc(C)cc(C)c3c2NC(=O)c2ccccc2OC)cc1	x	n	n	n	n	x	24.3µM
Cc1cc2n(n1)C(c1ccccc1Cl)Nc1ccccc1-2 (stereo not drawn)	n	n	n	u	n	n	x
O=C(NN1C(=O)NC2(CCCCC2)C1=O)c1cc2cc(Cl)ccc2o1	x	n	n	n	n	n	x
Cc1ccc(-c2cc(C(=O)NCc3ccccc3Cl)c3ccccc3n2)cc1C	x	n	n	4.47µM	n	x	27.3µM
COCCCn1c(C(=O)NCCN2CCOCC2)cc2c(=O)n3cccc(C)c3nc21	n	n	n	3.2µM	n	n	24µM
Cc1ccc(Nc2nc(Nc3ccc(F)cc3)nc3nccnc23)cc1Cl	x	n	x	x	x	x	x
CCOC(=O)Nc1c(C(=O)OC)[nH]c2cc(OC)ccc12	n	n	n	u	n	n	x
COc1ccc(-c2cc(C(=O)NCCc3ccccc3)c3c(-c4ccccc4)[nH]nc3n2)cc1OC	x	n	n	n	n	x	24.3µM
COc1ccc(-c2oc3ncn4nc(COc5ccc(Cl)cc5)nc4c3c2-c2ccc(OC)cc2)cc1	x	n	n	n	n	x	u
CC1Cc2ccccc2N1c1nc(C2CC2)nc2c1nnn2Cc1ccccc1 (stereo not drawn)	n	n	n	7.08µM	n	n	27.3µM
COc1cccc(C(=O)NCC2OCCc3ccccc32)c1 (stereo not drawn)	x	n	n	n	n	x	x
CS(=O)(=O)N(Cc1ccc(C(=O)NN=C2CCCC2)cc1)c1ccccc1	n	n	n	n	n	n	x
CC1CN(C(=O)Nc2ccc3c(c2)OCCO3)CC(C)O1 (stereo not drawn)	n	n	n	3.55µM	n	n	n
NC(=O)c1ccccc1NS(=O)(=O)Cc1ccccc1	n	n	n	7.9µM	n	n	22µM
